Out of some 3,300 compounds screened, about 280 (8.5%) were called active. This is one part of a sample in which actives are shown more often than they occur. Unmarked numbers belong to inactive results.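 The calls were made as follows: active = mean growth inhibition over the two runs of 50% or more; inactive = mean growth inhibition under 50%.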
Test: A549 NSCLC cell proliferation inhibitors – ATP luminescence, human non-small cell lung line, primary screen (AID 371);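 also: compound exposure lasted 72 h before the ATP read; 0% = untreated cell signal and 100% = no luminescence left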
Conditions: at 10 µM, active compounds read high

SMILES	growth inhibition
CCc1nnc(NC(=O)CSc2nc(C)c3c(c2C#N)CCCC3)s1	47.6%
COc1ccc(OC)c(C2=Nn3c(nnc3C3CCCCC3)SC2)c1	47.4%
N#CCSc1nc2c(c(=O)n1Cc1ccco1)C1(CCCC1)Cc1ccccc1-2	30.2%
CCOC(=O)c1c(CNCCN(CC)CC)n(C)c2cc(Br)c(OC)cc12	33.7%
COc1ccc(C(=O)c2ccc(N3CCOCC3)cc2)c(OC)c1	44.9%
COC(=O)COc1ccc(Oc2nc(SC)nc(N(C)C)n2)nn1	-1.19%
COC(=O)CSc1ncnc2c1sc1nc(-c3ccco3)c3c(c12)CC(C)(C)OC3	4.18%
C#CC1CN(Cc2ccccc2)CC(C#C)N1C (stereo not drawn)	4.27%
COc1ccc(-c2nnc3sc(-c4ccccc4OC)nn23)cc1	4.96%
CCn1cc(C(=O)NCCCN(C)C)c(=O)c2cc(F)c(N3CCN(C)CC3)cc21	8.61%
O=c1cc(O)nc2n1CCCS2	2.49%
Cc1ccc2nc(NCc3ccccc3)[nH]c2c1	66.2% (active)
COc1cc(/C=C/C(=O)CC(=O)/C=C/c2ccc(O)c(OC)c2)ccc1O	75.3% (active)
c1ccc2c(c1)[nH]c1c(N3CCSCC3)ncnc12	33.6%
Nc1c(Br)cc2oc(-c3ccccc3)nc2c1Br	31.4%
CCc1oc2ccccc2c1C(=O)c1cc(Br)c(O)c(Br)c1	67.4% (active)
CCOC(=O)c1c(CN2CCN(CCO)CC2)n(C)c2cc(Br)c(OC)cc12	84.4% (active)
C=CCN(CC=C)c1nc2ccccc2nc1C(C#N)C(=O)OC(C)C (stereo not drawn)	23.2%
CC1(C)Cc2c(sc3c4nnnn4c4nnnn4c23)CO1	62.4% (active)
COc1ccc(-c2cc(=O)[nH]c(=O)[nH]2)cc1	1.67%
CCOC(=O)c1[nH]c2cc3c(cc2c1NC(=O)CN1CCc2ccccc2C1)OCO3	12.5%
c1ccc(N2CCN(c3nc(-c4ccccn4)nc4ccccc34)CC2)cc1	64.6% (active)
CN(Cc1ccccc1)c1ncnc2ccc(Br)cc12	55.5% (active)
O=C1NC2c3ccccc3C(=O)N2c2c1cnn2-c1ccccc1 (stereo not drawn)	36.6%
NC(=O)C1CCN(CCC(=O)Nc2ccc(Br)cc2)CC1	7.48%

SMILES	growth inhibition
Cc1cc(Cl)ccc1OCC(=O)OC(C)C(=O)N(C)C (stereo not drawn)	-0.96%
CCOC(=O)CNC(=O)CNC(=O)c1ccc(OC)cc1	2.92%
COCCOC(=O)c1c(C)nc(SCC(=O)Nc2ccc(OC)cc2)c(C#N)c1-c1ccco1	5.46%
Cc1cc(=O)oc(C)c1C(=O)N1CCN(Cc2ccc3c(c2)OCO3)CC1	8.78%
Cc1ccc2c(=O)c(CN(C)C3CCN(C)CC3)c(C)[nH]c2c1C	5.56%
C=CCOC(=O)C1=C(C)NC(SCC(=O)N(CC)CC)=C(C#N)C1c1ccco1 (stereo not drawn)	21.8%
Cc1nc(NS(=O)(=O)c2ccccc2)sc1NC(=O)OC(C)C	3.58%
CSc1nnc2n(C3CCCCC3)c(=O)c3c4c(sc3n12)CCCC4	6.35%
COCc1cc(=O)[nH]c(Nc2nc3ccccc3o2)n1	66.6% (active)
Cn1c(OCc2ccc3c(c2)OCO3)nc2c1c(=O)n(Cc1cccc(Cl)c1)c(=O)n2C	-0.73%
CCC1CCCCN1c1nc(-c2ccncc2)nc2ccccc12 (stereo not drawn)	74.9% (active)
CCCCNC(=O)N1CCOCCOCCN(C(=O)NCCCC)CCOCC1	2.17%
N#C/C(=C\c1ccc(O)c(O)c1)C(=O)NCCCc1ccccc1	64.3% (active)
N#Cc1c(-c2ccccc2Cl)cc(C2CC2)nc1N	11.8%
COc1ccccc1N(Cc1cc2cccc(C)c2[nH]c1=O)C(=O)C(C)C	12.1%
O=C(O)c1cc2n(n1)C(C(F)(F)F)CC(c1ccccc1)N2 (stereo not drawn)	-0.01%
COc1ccccc1NC(=O)CSc1nnc(-c2ccc(NC(C)=O)cc2)n1C	-3.92%
CCOc1ccc(-c2nnc3sc(-c4ccccc4OC)nn23)cc1	-2.6%
C=CCc1cccc(CNc2nc3ccccc3n2C(C)C)c1O	74.7% (active)
CCOC(=O)CNC(=O)Nc1ccccc1C(=O)OC	-3.41%
CNCCCC12CCC(c3ccccc31)c1ccccc12	52.9% (active)
CCCc1cc(NCCN2CCOCC2)n2c(nc3ccccc32)c1C#N	6.32%
CCN(CC)CCNC(=O)c1ccccc1N	2.63%
N#CC1=C(N)N2C(=C(C#N)C1c1ccccc1)Sc1ccccc12 (stereo not drawn)	-5.42%
Cn1c(NCC(O)c2ccccc2)nc2c1c(=O)n(Cc1ccc(Cl)cc1)c(=O)n2C (stereo not drawn)	71.7% (active)

SMILES	growth inhibition
COc1ccc(CCn2c(=N)c(C(=O)NCc3ccco3)cc3c(=O)n4ccccc4nc32)cc1	61.2% (active)
COc1ccc(C(=O)CSC2=C(C#N)C3(CCCCC3)C(C#N)=C(N)N2)cc1	49.2%
CN(C)c1ccc(O)c2c1CC1CC3[C@@H](N(C)C)C(=O)C(C(N)=O)=C(O)[C@]3(O)C(=O)C1=C2O (stereo partly drawn)	59.9% (active)
CCOc1ccc(N=C2C(=O)N(CN3CCOCC3)c3ccccc32)cc1	20.3%
COc1cccc(-c2nc(NC(C)(C)C)c3ccccc3n2)c1O	20.9%
COc1cc(NC2=CC(=O)CC(C)(C)C2)cc(OC)c1OC	3.91%
O/N=C1\CCc2cc(Cl)ccc21	-5.2%
Cc1nc2ccccn2c(=O)c1CCN1CCC(C(=O)c2ccc(F)cc2)CC1	6.06%
O=C(c1cccc(Cl)c1)N1CCN(C(=O)c2ccccc2F)CC1	0.26%
CCCCCCc1cc2cc(-c3nnc(-c4ccccc4O)o3)c(=O)oc2cc1O	95% (active)
COC(=O)c1ccccc1N1C(=O)[C@@H]2C(c3ccc(Br)cc3)=NO[C@@H]2C1=O	3.29%
COCCn1c(N)c(C(=O)NCC2CCCO2)c2nc3ccccc3nc21 (stereo not drawn)	23.5%
COc1ccc2nc(SCC(=O)O)nc(C)c2c1	-2.56%
COc1ccc(Cn2ccnc2)cc1Br	7.92%
COC(=O)c1ccc(C2/C(=C(\O)c3ccc4c(c3)OCCO4)C(=O)C(=O)N2CCCN(C)C)cc1 (stereo not drawn)	3.46%
COC(=O)c1ccc(Cn2c(O)c(N=O)c3ccccc32)o1	8.55%
CCSc1nnc(NC(=O)NC(CC)(C(F)(F)F)C(F)(F)F)s1	82.1% (active)
O=S1(=O)C[C@@H](N2CCOCC2)[C@H](N2CCOCC2)C1	3.83%
COC(=O)c1ccc(C(=O)OC)c(NC(=O)c2cc3ccccc3o2)c1	5.58%
CC12CCC(=O)N1c1c(sc3nc(N4CCOCC4)c4c(c13)CCCC4)C(=O)N2 (stereo not drawn)	4.33%
CNCCC=C1c2ccccc2CCc2ccccc21	79.8% (active)
CCOc1ccc2nc(NC(NC(=O)CC)(C(=O)OC)C(F)(F)F)sc2c1 (stereo not drawn)	20.7%
N#CCc1nc2c3c4c(sc3ncn2n1)CCCC4	9.82%
CCOC(=O)c1c(C)n(C)c2ccc(OC)c(NC(=O)CN3CCN(Cc4ccccc4)CC3)c12	12.1%
CC1(C)Cc2nc(NCCCO)c(C#N)cc2CO1	-0.91%

SMILES	growth inhibition
Cc1ccc2[nH]c3c(N4CCOCC4)ncnc3c2c1	34.7%
COc1nnnc2c1sc1nc(N3CCOCC3)c3c(c12)CC(C)(C)OC3	-0.53%
Nc1ncnc2nc(SCc3ccccc3)[nH]c12	13.6%
COc1ccc(C2C=C(c3ccc(C)cc3)Nc3ncnn32)cc1 (stereo not drawn)	30.1%
Clc1ccc2[nH]c3c(NCCCN4CCOCC4)ncnc3c2c1	89.9% (active)
Cc1ccc(Cn2ncc3c(N4CCN(c5ccc(C)cc5)CC4)ncnc32)cc1	30.8%
CCCc1cc(-n2ccnc2C)n2c(nc3ccccc32)c1C#N	-0.15%
CCc1[nH]c(=O)c(C#N)c2c1CCCC2	2.12%
CCOC(=O)C1=C(C)NC(=O)C1CC(=O)Nc1ccccc1 (stereo not drawn)	-0.76%
CC(C)Cc1nc(N2CCN(C(=O)C(C)C)CC2)c(C#N)c2c1CCC2	42.3%
Cc1cccc(-c2nc(C#N)c(NC3CCCCC3)o2)c1	34.3%
COc1ccc(/C(O)=C2/C(=O)C(=O)N(CCN3CCOCC3)C2c2ccccn2)cc1OC (stereo not drawn)	0.85%
COC(=O)CN1C2(C#N)CCCCC2CC2CCCCC21C#N (stereo not drawn)	5.83%
CCOC(=O)CC1=C(C(=O)OCC)C(c2ccc(OC)c(OC)c2)C(C#N)=C(N)O1 (stereo not drawn)	-2.02%
CC(C)(C)n1cnc2cc(NS(=O)(=O)c3ccc(Br)cc3)ccc21	61.4% (active)
CCOC(=O)c1[nH]c2ccccc2c1NC(=O)CCN1CCN(C(=O)OCC)CC1	1.45%
Cc1ccc(C2/C(=C(/O)c3ccc(OC(C)C)cc3)C(=O)C(=O)N2CCN2CCOCC2)cc1 (stereo not drawn)	-0.89%
CC1(C)Cc2c(oc3ncn4ncnc4c23)CO1	0.31%
CCCCCSc1nc(O)cc(=O)[nH]1	-0.41%
CN1CCN(CCCCC(=O)c2ccccc2)CC1	6%
COCCCn1c2nc3ccccc3nc2c2c(=O)n(CC3CCCO3)cnc21 (stereo not drawn)	3.37%
Cc1ccc(C(C)C)c(OCCNc2nc3c(c(=O)n(C)c(=O)n3C)n2C)c1	20.2%
Cn1c(=O)c2c3c(sc2n2c(SCc4ccccc4)nnc12)CCCC3	8.25%

Source: PubChem BioAssay AID371 (SRMLSC, 2006)
